Test results reported in PubChem BioAssay.
Potency and affinity values are given separately. Calls of active or inactive are those of the source. No cut-off is given here; in the data, nearly all actives have IC50 up to about 0.91 µM.

molecular target: Calcium-dependent protein kinase 4 (Plasmodium falciparum (isolate 3D7)) (UniProt Q8IBS5); test: PfCDPK4 kinase inhibitors, biochemical, TCAMS library (AID 1159588); conditions: recombinant PfCDPK4, Kinase-Glo ATP depletion luminescence
Sequence (Q8IBS5 whole entry, looked up): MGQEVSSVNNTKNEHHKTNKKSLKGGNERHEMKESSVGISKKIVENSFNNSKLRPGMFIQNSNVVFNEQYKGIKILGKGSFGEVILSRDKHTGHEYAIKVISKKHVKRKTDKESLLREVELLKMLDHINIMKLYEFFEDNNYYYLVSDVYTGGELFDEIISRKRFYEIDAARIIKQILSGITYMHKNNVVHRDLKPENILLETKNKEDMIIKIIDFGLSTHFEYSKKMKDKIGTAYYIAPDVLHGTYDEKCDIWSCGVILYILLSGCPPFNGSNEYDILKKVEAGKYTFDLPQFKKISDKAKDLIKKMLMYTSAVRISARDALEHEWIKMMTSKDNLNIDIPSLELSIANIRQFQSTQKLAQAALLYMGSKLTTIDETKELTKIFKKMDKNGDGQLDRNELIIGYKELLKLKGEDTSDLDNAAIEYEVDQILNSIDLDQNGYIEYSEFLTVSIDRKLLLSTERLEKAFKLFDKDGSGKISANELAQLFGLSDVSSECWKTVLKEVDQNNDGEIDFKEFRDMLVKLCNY

outcome, inactive:
Cc1cc(N(C)CCN(C)C)nc(Nc2ccc(Cl)cc2)n1
c1ccc(CN2CCC(Nc3ccc(-c4cn[nH]c4-c4ccccn4)nc3)CC2)cc1
O=C(Nc1ccc2c(c1)CCN2C1CCN(Cc2ccc(O)cc2)C1)c1ccco1 (centres undefined)
Cc1ccc(NC(=O)c2ccc(CN3CCCN(CC4CCCCC4)CC3)cc2)cc1
COc1ccc2ccccc2c1CCCCN1CCN(CC(c2ccc(F)cc2)N2CCC(N3CCCC3)CC2)CC1 (centres undefined)
O=C(NCCN1CCC(NC(=O)c2ccc(-c3ccccn3)s2)CC1)c1ccc(Cl)c(Cl)c1
Cc1cc(NN=Cc2ccc(F)cc2)c2ccc(F)cc2n1
C=C[C@H]1CN(CCCCCCC)CC[C@H]1CCNc1ccnc2ccc(OC)cc12
CCC(O)c1ccc(Br)cc1NC(=O)c1cccc(Cl)c1 (centres undefined)
FC(F)(F)c1ccc2nc(-c3cccc(-c4ccc(CNCCc5ccncc5)cc4)c3)[nH]c2c1
CC(C)C[C@@H](/C=N/N1CC(=O)NC1=O)NC(=O)[C@H](CC(C)C)NC(=O)c1ccc(OCCN2CCOCC2)cc1
Cc1cccc2[nH]c(-c3cccc(-c4ccc(CNCc5cnn(-c6ccccc6)n5)cc4)c3)nc12
CCNC(=O)N[C@@H]1CN[C@@H](C#Cc2cc3c(Nc4ccc(OCc5cccc(F)c5)c(Cl)c4)ncnc3s2)C1
CN1CCN(CCCN(Cc2ccc(-c3ccc(CNC4CCCC4)cc3)cc2)C(=O)CCC2CCCC2)CC1
CCOC(=O)c1c[nH]c2c(sc3cc(OC)ccc32)c1=O
CS(=O)(=O)c1ccc(-c2cncc(Cl)n2)cc1
Cc1cccc2[nH]c(-c3cccc(-c4ccc(NC(=O)C(C)(C)c5ccccn5)cc4)c3)nc12
CN1CCc2ccc(NC(=O)Nc3ccc(Cl)c(Cl)c3)cc2C1
CCCCCCCCn1c2c(c(=N)c3c1CCC3)CCC2
Cc1cc(N2CCCN(C)CC2)nc(Nc2ccc(Cl)cc2)n1
N#CCSc1nnc(-c2ccccc2)c2ccccc12
CC(=O)N1CCC(C(=O)Nc2ccc(-c3cccc(-c4nc5ccc(C(F)(F)F)cc5[nH]4)c3)cc2)CC1
Cc1cc(N[C@@H](CC(C)C)C(=O)NCCOc2ccccc2)nc(NCCOc2ccccc2)n1
O=C(Nc1cccc(CN2CCCN(Cc3ncc[nH]3)CC2)c1)c1ccc(Cl)c(Cl)c1
O=C(NC1CCCCC1)c1csc(C2CCCN(C(=O)c3ccc(O)c(-c4cccc(C(F)(F)F)c4)c3)C2)n1 (centres undefined)
CC(=O)c1ccc(O)c(CC(O)CO)c1 (centres undefined)
O=C(/C=C/c1cc(C(F)(F)F)ccc1F)NCCCCCN1CCC(c2c[nH]c3ccccc23)CC1
Cc1nc2c(-n3cc(Cn4ccnc4)c4ccccc43)ncnc2n1-c1ccc(Cl)cc1Cl
Cc1cc(NC(=O)c2ccco2)ccc1OC1CCN(Cc2ccc(F)cc2)CC1
Cc1cc(CN2CCCC(OC(c3ccc(F)cc3)c3ccc(F)cc3)C2)ccc1O (centres undefined)
NC(N)=NN=CC(=O)Nc1cc([N+](=O)[O-])cc([N+](=O)[O-])c1
COc1cc(Nc2nccc(N3CCC(NS(=O)(=O)c4ccc(NC(C)=O)cc4)CC3)n2)cc(OC)c1OC
O=C(c1cccs1)N1N=C(c2cccs2)CC1c1cccc([N+](=O)[O-])c1 (centres undefined)
Oc1ccc(Cl)c2c1C(c1ccccc1)=NCC2
Cc1nc(C)c(CC(=O)Nc2cccc(-c3cccc(-c4nc5ccc(C(F)(F)F)cc5[nH]4)c3)c2)s1
CN(C)CCOc1cc(NC(=O)Nc2cccc3c(-c4ccncc4)cccc23)ccc1I
Cc1ccc(CN=C(N)NC(=O)c2nc(Cl)c(NCc3ccc(Cl)cc3)nc2N)c(C)c1
O=C(Nc1ccc(OC2CCN(Cc3ccccc3)CC2)c(Cl)c1)c1cccs1
COc1ccc(-c2cncc(-c3ccc(OC)c(OC)c3)n2)cc1OC
